The results in this text go back to PubChem BioAssay (Tox21).

Each structure is given as a SMILES string. Records with an inconclusive call do not appear. Values without a mark were called inactive. Activity calls are given as the source filed them. Calls come from the whole dose curve; as a rule, active = well fitted cell-killing curve with a large enough effect in the repeat runs; inconclusive = weak or mixed curves, or effect the other way; inactive = no such curve, though single readings can be large or run the other way.
% is set by controls: 0 for no effect and ±100 for the full control effect; potency is the fitted concentration of half-maximal effect.

This test can be described thus: qHTS assay to identify small molecule agonists of the farnesoid-X-receptor (FXR) signaling pathway - cell viability counter screen (AID 743218). Note: nearly all actives have a fitted effect of over 45% in size. The settings on record: FXR-bla HEK293T viability, CellTiter-Glo luminescence, 16 h; series mostly up to 62.6 µM; viability change, negative = cytotoxic: at the top concentration. An excerpt: U.S. Tox21 Program National Center for Advancing Translational Sciences [NCATS] NIH Chemical Genomics Center [NCGC] U.S. Environmental Protection Agency [EPA] National Institutes of Environmental Health Sciences [NIEHS] National Toxicology Program [NTP] U.S. Food and Drug Administration [FDA] Tox21 Assay Overview: The farnesoid-X-receptor (FXR), a nuclear hormone receptor, is highly expressed in liver, intestine, kidney and adrenal cortex. Natural ligands of FXR are the bile acids (Cholic acid, Chenodeoxy cholic acid etc). FXR is an important regulator of diverse metabolic pathways, including the bile acid homeostasis, lipid and glucose metabolisms. FXR regulates the expression of target genes by binding either as a monomer or as a heterodimer with the retinoid X receptor (RXR). Numerous studies have reported that FXR exerts protective function during cholestasis, diabetes, liver regeneration, and cancer. To identify compounds that activate FXR signaling, GeneBLAzer FXR-UAS-bla HEK 293T cell line (Invitrogen, Carlsbad, CA) containing a beta-lactamase reporter gene under the control of a UAS response element was used to screen the Tox21 10K compound library. The cytotoxicity of the Tox21 compound library against the FXR-bla cell line was tested in parallel by measuring the cell viability using CellTiter-Glo assay in the same wells.
Tox21 Assay Protocol Summary: FXR-bla cells were dispensed at 5000 cells/5uL/well in 1536-well black wall/clear bottom plates using a Multidrop Combi (Thermo Fisher Scientific, Waltham, MA) dispenser. After the assay plates were incubated at 37 C and 5% CO2 for 5 h, 23 nL of compounds dissolved in DMSO, positive controls or DMSO only was transferred to the assay plate by a Pintool station (Kalypsys, San Diego, CA). The assay plates were incubated at 37C for 16 h. After 1 uL of LiveBLAzerTM B/G FRET substrate was added using a Bioraptr Flying Reagent Dispenser (FRD) workstation (Beckman Coulter, Indianapolis, IN), the plates were incubated at room temperature for 2 h, and fluorescence intensity was measured by an Envision plate reader (PerkinElmer, Shelton, CT). For cell viability readout that measures cytotoxicity, 4uL/well of CellTiter-Glo reagent was added into the assay plates using a Bioraptr FRD. After 30 min incubation at room temperature, the luminescence intensity in the plates was measured using a ViewLux plate reader (PerkinElmer).
On the technique in general: In qHTS, concentration-response curves come from the screen itself.
Regarding `CC(=O)Oc1ccc(C(=C2CCCCC2)c2ccc(OC(C)=O)cc2)cc1`, the “viability change, negative = cytotoxic” value is -4.96%. In the case of `CCCCC1C(=O)N(c2ccccc2)N(c2ccc(O)cc2)C1=O` (stereo not given), the “viability change, negative = cytotoxic” value is -28.6%. `C/C(=N/NC(=O)c1ccncc1)C(=O)O`: the “viability change, negative = cytotoxic” value was 11.7%. For `CCc1nn(CCCN2CCN(c3cccc(Cl)c3)CC2)c(=O)n1CCOc1ccccc1`, the “viability change, negative = cytotoxic” value is -5.03%. On the same count and under the same terms, to `COCc1c(C(C)C)nc(C(C)C)c(/C=C/[C@@H](O)C[C@@H](O)CC(=O)O)c1-c1ccc(F)cc1` belongs -15.3%; to `CC(C)CCCC(=O)O`, 18.9%; to `CNC(=O)N(c1ccccc1)c1ccccc1`, -9.18% [at 81.1 µM]. Consider `CCCOC(=O)c1ccc(N)cc1`, for which the “viability change, negative = cytotoxic” value is 3.49%. Same read-out and setting: to `c1cnc2c(n1)CCCC2` belongs 0.67%; to `Nc1nccs1`, -10.3%; to `CC(=O)Nc1ccc(N)cc1`, 6.03% [at 81.1 µM].

Turning to `CCOCCn1c(C2CCN(CCc3ccc(C(C)(C)C(=O)O)cc3)CC2)nc2ccccc21`, the “viability change, negative = cytotoxic” value was -0.799%. Same read-out and setting: in the case of `N#C[C@@H]1C[C@@H]2C[C@@H]2N1C(=O)[C@@H](N)C12CC3CC(CC(O)(C3)C1)C2` it was 0.161%. On the same count and under the same terms, to `NC(=O)Cn1c(=O)cc(CCN2CCN(c3nccc4sccc34)CC2)c2ccc(F)cc21` belongs -27.1%; to `CCN(Cc1cccc(S(=O)(=O)O)c1)c1ccc(C(=C2C=CC(=[N+](CC)Cc3cccc(S(=O)(=O)[O-])c3)C=C2)c2ccccc2)cc1`, 6.6%; to `Fc1ccccc1[C@@H](F)COC1CCC(Nc2ncnc3[nH]ncc23)CC1` (stereo not given in full), -16.6%. On the same count and under the same terms, to `CCC(C(=O)OCCOCCN(CC)CC)c1ccccc1` (stereo not given) belongs 6.37%; to `O=S(=O)(c1ccccc1)c1ccc(Cl)cc1`, -3.21%; to `CCCCCCOC(=O)C(C)C`, -7.19%. As for `CN1CCN(CCCN2c3ccccc3Sc3ccc(S(=O)(=O)N(C)C)cc32)CC1`, the Potency was 29.8 µM (active). Take `O=C(O)c1ccc(CO)o1`: the “viability change, negative = cytotoxic” value is 24.1% [at 81.1 µM]. With `CNCCCC1c2ccccc2C=Cc2ccccc21`, the Potency is 23.7 µM (active). Turning to `Cc1ccccc1N1C(=O)c2cc(S(N)(=O)=O)c(Cl)cc2NC1C` (stereo not given), the “viability change, negative = cytotoxic” value is -16%. On the same count and under the same terms, in the case of `Nc1ccc(S(=O)(=O)O)c(N)c1` it was 16.3%. On the same count and under the same terms, in the case of `CC(CCc1ccc2c(c1)OCO2)NN` (stereo not given) it was 18%; in that of `CC(=O)Nc1ccccc1C`, 19.3% [at 81.1 µM]; in that of `CC(=O)CC(c1ccc([N+](=O)[O-])cc1)c1c(O)c2ccccc2oc1=O` (stereo not given), 9.48%. Turning to `CCCCN(CCCC)CCCOC(=O)c1ccc(N)cc1`, the “viability change, negative = cytotoxic” value is -21.2%.

`CCCCC(=O)O[C@]1(C(=O)CO)[C@@H](C)C[C@H]2[C@@H]3CCC4=CC(=O)C=C[C@]4(C)[C@@]3(F)[C@@H](O)C[C@@]21C`: the “viability change, negative = cytotoxic” value was -18.3%.

With `Cc1nc2ccccn2c(=O)c1CCN1CCC(C(=O)c2ccc(F)cc2)CC1`, the “viability change, negative = cytotoxic” value was 1.1%. Same read-out and setting: to `COC(=O)CC(=O)C(C)(C)C` belongs -17.3%; to `CC(=O)N(c1onc(C)c1C)S(=O)(=O)c1ccc(N)cc1`, 5.21%. The same measure, in the same setting: in the case of `CCCOCCOCCO` it was 13.1%; in that of `C[Si](NC1CCCCC1)(NC1CCCCC1)NC1CCCCC1`, -35%; in that of `CCC(C)(C)C1CCC(O)CC1` (stereo not given), 10.5%.

As to `O=C1OCCN1/N=C/c1ccc([N+](=O)[O-])o1`, the “viability change, negative = cytotoxic” value is 3.47%. For `CCC(C)(O)CCC=C(C)C` (stereo not given), the “viability change, negative = cytotoxic” value was 4.17%. The same measure, in the same setting: in the case of `CN(C(=O)C(Cl)Cl)c1ccc(OC(=O)c2ccco2)cc1` it was 0.67%; in that of `COc1ccc(C(=O)c2cccc(O)c2)c(OC)c1`, 1.45%. In the case of `CCC(=O)OC/C=C/c1ccccc1`, the “viability change, negative = cytotoxic” value is 3.15%.
